The record followed here is the supplement of paper PMC11417369.

The full ranking holds about 25,000 sequences; the median of “ln(normalized median fluorescence intensity)” is about 9.3, and the highest 2% start at about 10. Shown is part of a subset that was picked to be rich in the highest values.

The subject of the test is PF3D7_0420300 AP2 domain 1 (GST-tagged). The test can be described thus: gcPBM binding intensity (ln(normalized median fluorescence intensity)); higher = stronger DNA binding. In short, it runs like this: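 Binding intensity values are the highest Masliner-normalised natural-log median intensity among replicate spots of either probe orientation. The binding step lasted 1 h in 1× PBS with 1% milk, 0.2 mg/ml BSA, 0.5% salmon testes DNA and 0.03% Triton X-100, using GST-tagged P. falciparum DNA-binding domains expressed in E. coli on an Agilent 4 × 180k array of primer-extended double-stranded 36-bp intergenic genomic probes plus negative controls. Alexa488 anti-GST antibody and a 488 nm scan detected bound protein.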
For the sequence “TAATTTTTGAAACACACACACATATATATATATATA [CACACA_site94]”, the “gcPBM binding intensity (ln)” value turned out to be 9.71.
The figure for “ATAATGTGTTAGGCGTGTACACAATTGTATGGTTTA [XGTACX_site2377]” is 9.45; for “GAATATTAAACAAACACACACACATATATATATATA [CACACA_site3382]” it is 9.78; for GACAATTATATGTAGGTGCATATACAAATTTTTTAA it is 9.11.
The figure for “CATATAAAAATGTGCACACACACACCCATATATATT [CACACA_site1526]” is 10.2; for “TATATACACAAACACACACACACATACACCCACATA [CACACA_site8504]” it is 10.3; for “ATATAAGAAAAGCACACACACACAAAAAAAAAAAAA [CACACA_site2827]” it is 10.1.
The figure for “ATAAATGACAGACACACACACAAAAAAAAAAAACAA [CACACA_site2626]” is 10.2.
With “TTAATTAGAAATCATACACACATATAAATAAATATA [CACACA_site6225]”, the “gcPBM binding intensity (ln)” value amounted to 9.6.
Under “CATAAAAATTGAAGCACACACACAAAAGAAATACAA [CACACA_site1112]” stands 10.2; under “AAAAAAAAAAAACACACACACACAAATATATAAAAA [CACACA_site1171]”, 10.1; under “ATAATATATATTAATACACACACACCGATATATATA [CACACA_site9261]”, 10.1.
Under “ATAATTTATATTCAGAAACACACGAAAAAAAAAAAT [CACACA_site1296]” stands 9.64; under “AAAAAAAAAAAAAAATGTACATTATACACATTATAT [XGTACX_site6824]”, 9.28; under “TATTAAACTAAATGTAGTACATACACAAAAGAAACC [XGTACX_site606]”, 9.75.
Under “TACATTTAAAAAAAAACACACATATATATATATATA [CACACA_site2535]” stands 8.99.
Regarding “AAATTAATTAAATATACACACATATATAAATATATA [CACACA_site391]”, the “gcPBM binding intensity (ln)” value amounted to 9.38.
Under “AAAAAAAACATCCTCACACATATATATATATATATA [CACACA_site5166]” stands 9.18; under “TACACTTTTTATGAAGTGCATGTATAGCTCTTAAAA [GTGCAC_site9595]”, 8.78; under “TATACATATATATACACACACACATATATATATATA [CACACA_site1299]”, 9.95.
The figure for “TATGGTAACATATGCTGTACAATATAATATGTTTAA [XGTACX_site1601]” is 9.11.
Under “TATATATAAAAACACACACACACACCCTATAATTAT [CACACA_site4063]” stands 10.3; under “AGCACCCACCAACACACACACACACCCACCCACCGA [CACACA_site368]”, 10.3; under “GTTATAGAAGCATTCACACACACACGGACATACACA [CACACA_site6801]”, 10.1.
For the sequence “ATAATATATATATAAACACACAAAAAAAATTATATA [CACACA_site1534]”, the “gcPBM binding intensity (ln)” value was 9.74.
Under “TATATAACTGTCTTCACACACACATATAAATAAATA [CACACA_site7317]” stands 9.77; under “ATTTACATTCACTTATGTACTTATATAATTTTATTT [XGTACX_site8150]”, 9.54.
For the sequence “TAAACACCCATATAAACACACATACATACATACATA [CACACA_site5383]”, the “gcPBM binding intensity (ln)” value is 9.7.
“TATAAATAGAGGAAGCGTACATATATATATATATAT [XGTACX_site4993]”: the “gcPBM binding intensity (ln)” value amounted to 9.34.
The figure for “TATTTTAATGAAGCATTTAAGGGAAAAAAAAAAAAA [TGCATGCA_negctrl_site606]” is 8.85; for “TATGAACACAGACACACACACAAAAAAAAAAAAAAA [CACACA_site7037]” it is 9.27; for AAAAATTATAGAAAAGTGCAATACATGTTACACCAT it is 9.28.
Under GACATAAAATTCAAAGTGCATAAATAAAATAAACCC stands 9.49.
The figure for “TATTAATACAGACACACACACACACCCAATAAAATA [CACACA_site243]” is 10.1; for “TATGTGCACCCATATACACACACAAATACAATGATA [CACACA_site8295]” it is 9.81.
As to “AATGTACCCACACCCACACACAAACAAATATATATA [CACACA_site2751]”, the “gcPBM binding intensity (ln)” value was found to be 9.85.
As to “CATTAAACCGTGGGAGCACACACACCCACCCACCCA [CACACA_site8000]”, the “gcPBM binding intensity (ln)” value amounted to 9.87.
The figure for “ATACATATATATATATGTACATATATTTATATTTAT [XGTACX_site3155]” is 9.21; for “TATATATTATATAAATAAATAAATATATATATTTAT [TGCATGCA_negctrl_site270]” it is 8.94; for “AAAGCACCCAGGCACACACACAAAGGAAAAGAAAAA [CACACA_site232]” it is 9.83.
For the sequence “ATCAAAAGAAAACACACACACATACAGATATATATA [CACACA_site5974]”, the “gcPBM binding intensity (ln)” value came out at 10.2.
Turning to “TTTATAACATTTAAGAGTACAAAAAAATAAATAAAT [XGTACX_site1264]”, the “gcPBM binding intensity (ln)” value was found to be 9.37.
The figure for “TGTATTAACAAAAAGGTGCGGATATATATAAAAAAT [GTGCAC_site9473]” is 9.61.
The figure for “ATTACATACACGCGCACACACAAAAAAAAAAAAAAA [CACACA_site1334]” is 9.57.
Regarding “TACATAAATTAAAACACACACACACCCAAAAAAAAA [CACACA_site2261]”, the “gcPBM binding intensity (ln)” value came to 10.1.
As for “AACATTTTTAAATATATAAAAATATATATATATATA [XGTACX_negctrl_site551]”, the “gcPBM binding intensity (ln)” value is 8.97.
The figure for “ATTTTTCTTTTATTAACACACATATAAATAAATACA [CACACA_site2876]” is 9.22; for “GGTCTTTTCAACACACGTACATAAAAATATTATACA [XGTACX_site5360]” it is 9.47.
Regarding “AAAAAAAAAAAACACACACACACACCCATATATAAA [CACACA_site1170]”, the “gcPBM binding intensity (ln)” value amounted to 10.2.
Under “AAAAAAAGAAAAAAAACACACACAAATATAAATAAA [CACACA_site8309]” stands 10.
In the case of “GTTTTCTAGTGGGGGTGTACATATTTATATTTAATA [XGTACX_site8378]”, the “gcPBM binding intensity (ln)” value is 10.2.
The figure for “GTGTTTTTATGTGAATGTACATATTTACTATCACAC [XGTACX_site2388]” is 9.56; for “ATGGTAGTGATTAAAAGTACACGTAATTGTAAAAAT [XGTACX_site387]” it is 9.45.
Under “AAAAATTAAAATATTATAGTTGAAACTTTTATAAAT [TGCATGCA_negctrl_site454]” stands 8.81; under “TATAGAAGCATTCACACACACACATACATACACATA [CACACA_site1466]”, 10.2; under “TAAAATAAAACAAACACACACACACCGACACAAAAA [CACACA_site5993]”, 10.2.
Under “TTAACAAATAAACACACACACACACCCAAAAAAAAA [CACACA_site8068]” stands 10.1; under “TACAATCTAAAATACACACACACAAACATATATTTA [CACACA_site3702]”, 10.2.
On to “CTAGCAAATACATACACACACACACCGATACATATA [CACACA_site9164]”, for which the “gcPBM binding intensity (ln)” value was found to be 10.2.
Under “TTACCATAAGTATGTGGTACACTTTAAATGAAGATA [XGTACX_site6972]” stands 8.88; under “TACATAATACATATAACACACACAATTATACATAAA [CACACA_site9060]”, 10; under “AATATAAATAAAAACACACACAATGGTACAGATATA [CACACA_site5930]”, 10.1.
Under “AGAATAAAAAGGAACACACACACACGCATATAAATA [CACACA_site7659]” stands 10.3.
Under “TATAAAATACTGTATCGATGGGGGAGGGCGCAGGGG [TGCATGCA_negctrl_site250]” stands 11.
With “TAATAATAGAAACACACACACATAGACATATATATA [CACACA_site1307]”, the “gcPBM binding intensity (ln)” value came to 10.1.
Under “TACATACACGGACACACACACATATATATATATATA [CACACA_site5883]” stands 9.95.
Under “CATTATAAGAAACACACACACATATATATATATATA [CACACA_site1051]” stands 9.73; under “TATAAAAATATATGCACACAAATAAAAAATTATATA [CACACA_site3629]”, 9.44.
Under “TACAATGAAAAAATAACATGCAATTATATTTCTCTT [TGCATGCA_site833]” stands 9.17.
“CACATACAGACATACACACACATATAGATTAATATA [CACACA_site6399]”: the “gcPBM binding intensity (ln)” value turned out to be 9.93.
Under “TATTTTAATCGTAAGTGTACTCTTTTAAGTATATGT [XGTACX_site8591]” stands 9.2; under “AAAAACTAACTGTATTGTACTCTCTTATAAATTCAC [XGTACX_site8967]”, 9.15; under “CATAATAATAGAAACACACACACATAGACATATATA [CACACA_site1308]”, 10.2.
The figure for “CACAGATAAATTAACACACACACACCGATATATATA [CACACA_site6049]” is 10.2; for “CACGCATACAGACACACACACACACCCATATATATA [CACACA_site636]” it is 10.2.
As for “TTTTGTTAAAAAGATGTATATTTTATAAATATTTAT [CACACA_negctrl_site101]”, the “gcPBM binding intensity (ln)” value is 8.92.
Under “CATACATACAGACACACACACATATATATATATATA [CACACA_site2920]” stands 9.91; under “AATACAATTTATAACACACACACAAGAATACCTATA [CACACA_site6705]”, 10.3.
In the case of “CAAAAGAAGGTAAACACACACACACCCATACAAAAA [CACACA_site3765]”, the “gcPBM binding intensity (ln)” value was 10.1.
“TATATATATAGACACACACACACATATATATATATA [CACACA_site9366]”: the “gcPBM binding intensity (ln)” value turned out to be 10.
In the case of “AAAAAAAAAAAAAATACACACAAATAATAAAAATAA [CACACA_site1431]”, the “gcPBM binding intensity (ln)” value amounted to 9.85.
The figure for “ATAATATGAAAACACACACACACACTAATAAAAAAA [CACACA_site8617]” is 10.2; for “TACATACACAGACACACACACATATATATATATATA [CACACA_site3557]” it is 9.89.
The figure for “ATAATCCACAAGCACACACACACACCCATATATATA [CACACA_site1268]” is 10.2; for “ACAATAAACATATATACACACACAAAAAAAAAAACA [CACACA_site8033]” it is 10.3; for “TAAAATATAATAAAATGTACACGCATGCAATAGAAT [XGTACX_site7434]” it is 9.65.
For the sequence “CCTTTATATTATAAAAGTACATAATATTTTATAAGT [XGTACX_site1629]”, the “gcPBM binding intensity (ln)” value was determined as 8.96.
The figure for “ACACGCACATATATATAAATATATATATATATAAAT [CACACA_negctrl_site1781]” is 9.21; for “ATATATATATATATATGTACTCATATTTTATTATTT [XGTACX_site898]” it is 9.
